# Bioassay records deposited in PubChem by National Center for Advancing Translational Sciences (NCATS).
# This is a sample that favours compounds with a hit; in the whole collection about 9.3% have one here.
# FMDV antiviral – High Throughput Screening for Foot and Mouth Disease Virus Antivirals; FMDV antiviral cell-based qHTS; Potency, µM (series often up to 57.9 µM), without a hit: at the top dose activity change, negative = inhibition, hits mostly inhibitors; 410,000 compounds, 1.2% hits; calls by dose curve; tested in HEK293T cells; also: read-out not given here; potency is read from the fitted curve at half-maximal effect; nearly all actives have a fitted effect of over 45% in size
# Sm TGR block – qHTS Assay for the Inhibitors of Schistosoma Mansoni Peroxiredoxins | Schistosoma mansoni thioredoxin glutathione reductase (TGR), Q962Y6 | purified TGR, DTNB reduction, TNB absorbance 405 nm | Potency, µM (top dose mostly 114 µM), for the others: top-dose activity change, negative = inhibition, actives largely listed as inhibitors | 360,000 compounds, 3% hits | AID 485364, 2010; also: potency is read from the fitted curve at half-maximal effect; nearly all actives have a fitted effect of over 60% in size
#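 First, TGR (20 nM dispensed) and NADPH were mixed with compound. Second, a 15 min room-temperature incubation followed. Third, further NADPH and then DTNB were added to start the reaction. Finally, TNB absorbance was monitored kinetically.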
# Vaccinia mCherry – qHTS for Stage-Specific Inhibitors of Vaccinia Orthopoxvirus: mCherry Reporter Primary qHTS; Potency, µM (top dose mostly 36.5 µM), for the others: at the highest dose activity change, negative = inhibition, actives largely listed as inhibitors; Vaccinia virus mCherry reporter infection, fluorescence; 310,000 compounds, 0.63% hits; calls by dose curve; tested in A549 cells; also: potency is read from the fitted curve at half-maximal effect; nearly all actives have a fitted effect of over 35% in size
# HCV inhibitor – qHTS Assay for Inhibitors of Hepatitis C Virus (HCV); Potency, µM (highest dose often 41.8 µM), for inactives: at the highest dose activity change, negative = inhibition, usual class: inhibitors; 340,000 compounds, 3.4% hits; Huh7.5.1 HCVcc-Cre infection, luciferase reporter, 44 h; also: potency is read from the fitted curve at half-maximal effect
#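 A cell-based infection assay in which seeded cells (1,000 per well) receive test compound after 4 h, are inoculated with HCVcc-Cre at approximately 0.5 moi, and are incubated 44 h before luminescence detection.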
# HCMV antiviral – qHTS Assay for inhibitors of the human cytomegalovirus (HCMV); HFF cells, HCMV-luciferase reporter, 72 h; hits give low values; activity change, negative = inhibition, % at 57.5 µM; 410,000 compounds, 4.5% hits; in the data active = activity change below about -60%; inconclusive = no clear call, values can overlap the other calls; inactive = above about -39%
#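 Compounds were evaluated in HFFs infected with an HCMV luciferase reporter virus (MOI 1 PFU/cell). Luciferase in lysates collected 72 h post infection served as the replication measure.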
# Vaccinia Venus – qHTS for Stage-Specific Inhibitors of Vaccinia Orthopoxvirus: Venus Reporter Primary qHTS; Potency, µM (titrated, usually from 36.5 µM), for inactives: at the highest dose activity change, negative = inhibition, most hits filed as inhibitors; Vaccinia virus Venus reporter expression, fluorescence; 330,000 compounds, 0.46% hits; calls by dose curve; tested in A549 cells; also: potency is read from the fitted curve at half-maximal effect; nearly all actives have a fitted effect of over 30% in size
# Starred values were filed as active, the others as inactive; i = inactive; ? = inconclusive; / = no result given; + = active, no number; [ ] = dose if it differs, or a comment. Unless noted, calls follow the shape of the dose curve; as a rule, active = well fitted curve in the direction sought with a large enough effect; inconclusive = small, poorly fitted or top-dose-only effect, or another doubt; inactive = no such curve, though single readings can be large; an effect the other way counts as inactive or inconclusive. % is scaled to controls: 0 for no effect and ±100 for the full control effect.
SMILES,FMDV antiviral,Sm TGR block,Vaccinia mCherry,HCV inhibitor,HCMV antiviral,Vaccinia Venus
O=C(CCCN1C(=O)/C(=C\c2ccccc2)SC1=S)Nc1ccc(O)cc1,-24%,0%[57.1 µM],?,?,-96*,28µM*
NC(=O)CCN1CCCCC1,10%,0%,-22%,9%,-5,-19%
CC(=O)C1=C(O)C(=O)N(c2ccc(F)cc2)C1c1ccc(C)cc1 (configuration not stated),6%,-17%,-4%,-2%,-69*,1%
Cc1ccc(Cl)cc1N1CCN(C(=O)C2CCN(S(=O)(=O)Cc3ccccc3)CC2)CC1,?,-30%,-11%,/,-12,1%
O=C(CSc1nnc(-c2ccc(O)cc2)n1Cc1ccccc1)NNC(=O)c1ccc(Br)cc1,-8%,-12%,-12%,-20%,-68*,-4%
Cn1c(=O)n(CCOc2ccccc2Cl)c2ccccc21,32%,-1%,/,5%,9,-22%
Cc1occc1C(=O)Nc1cccc(-c2nc(CNC(=O)c3cccc(C#CC(C)(C)O)c3)c(C)o2)c1,20µM*,/,?,/,/,?
O=C(Cn1c(=O)c2cccn2c2cccnc21)N1CCN(c2ccc(Cl)cc2)CC1,?,-1%,/,13µM*,/,/
Cc1cc(C(=O)NCC2CCC3(CCN(Cc4cc(F)ccc4F)CC3)O2)n(C)n1 (configuration not stated),0%,/,-20%,/,/,-11%
COc1ccc(S(=O)(=O)N2CN(Cc3ccco3)c3nc4ccccc4nc32)cc1,3%,11µM*,/,-6%,/,/
CC(C)Cn1c(SCC(=O)N2CCCc3ccccc32)nc2ccccc2c1=O,?,10%,12%,?,-19,-10%
O=C(Nc1ccc2c(c1)COC2=O)c1ccc(Cl)c(Cl)c1,-2%,-9%,i,-28%,43,-10%
CC(=O)N1CCC2(CC1)CC(=O)c1cc(OCC(=O)NCc3ccc(C)cc3)ccc1O2,-9%,1%,/,13%,/,/
CCOc1ccc(NS(=O)(=O)c2cc(NC(=O)CCNC(=O)c3ccco3)ccc2OC)cc1,34%,/,-11%,-24%,-9,-11%
C[n+]1c2ccccc2nc2ccc(NCCO)cc21,?,10µM*,262%,14µM*,-81*,391%
O=C(C1CCN(S(=O)(=O)c2cccc3cccnc23)CC1)N1CCN(c2ccccn2)CC1,?,0%,-20%,12%,-12,-6%
COc1ccc(NS(=O)(=O)c2ccc(NC(=S)NC(=O)c3cccc(F)c3)cc2)nn1,33%,45µM*,-14%,7%,-6,-3%
O=C(NCCc1ccc([N+](=O)[O-])cc1)c1ccccc1,3%,17%,/,-8%,42,/
O=S(=O)(c1ccc(NC(=S)NN=Cc2ccccc2O)cc1)N1CCCCC1,-24%,/,13µM*,?,-61*,?
CC(C)SCCCOc1ccc(C(C)(C)C)cc1,42%,-5%,/,5%,-86*,-1%
COc1ccccc1NC(=O)c1c(NCc2ccc(OC)c(OC)c2OC)sc2c1CCC2,-20%,2%,-9%,/,-14,-4%
Cc1ccc(C(=O)N2CC(C)OC(C)C2)c(Cl)c1 (configuration not stated),24%,2%,/,14%,23,/
O=C(O)CCc1ccc(-c2cccs2)n1CCc1ccccc1,-22%,10µM*,/,35%,-33,/
Cc1c(OCC(=O)N2CCC(C(=O)O)CC2)ccc2c3c(c(=O)oc12)CCC3,-16%,9%,-3%,0.32µM*,10,-4%
COc1cc(NC(=O)CC(C)n2ccnc2)cc(OC)c1 (configuration not stated),-5%,1%,-12%,18%,-37,-3%
Cc1ccc(C)c(-n2nnnc2SCC(=O)c2ccc3c(c2)NC(=O)CO3)c1,?,-5%,/,?,-84*,/
